Measured values from PubChem BioAssay AID493001 (Johns Hopkins Ion Channel Center, 2010).
Among all 1,900 compounds or so, about 430 (23%) were called active.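 The calls were made as follows: active = duplicate-averaged calcium rise in uninduced cells above buffer wells' mean plus 5 SD; inactive = the rest.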 A selection follows.

Test: direct calcium signal without carbachol stimulation – cell-based, HEK293 M3R, non-induced, no carbachol, second counter-screen, artefact control for RGS4 inhibitor project, confirmation (AID 493001)
Conditions: Fluo-4 calcium, at 10 µM; active compounds read high, normalised: buffer wells 0%, carbachol wells 100%

| Compound | calcium response (agonist-mode artifact) |
| --- | --- |
| Cc1ccc(Nc2nc(N)nc(CN3CCN(Cc4ccccc4)CC3)n2)cc1Cl | inactive |
| COc1ccc(C(C[N+](=O)[O-])n2nc(C)cc2C)cc1 (configuration not stated) | 16% (active) |
| O=C(O)c1ccc2c(=O)n3c(nc2c1)/C(=C/c1ccc(Cl)c([N+](=O)[O-])c1)CC3 | inactive |
| CC(C)Cc1nc(Nc2ccc(S(=O)(=O)N3CCCC3)cc2)c2nnn(Cc3ccccc3)c2n1 | inactive |
| CC(=O)Nc1ccc(S(=O)(=O)Nc2nc(-c3ccc(C(C)(C)C)cc3)cs2)cc1 | inactive |
| O=C(NCCCc1ccccc1)C1CCC(CNc2c(N3CCCCC3)c(=O)c2=O)CC1 (configuration not stated) | inactive |
| Cc1ccc(S/C(=N\S(=O)(=O)c2ccc(Cl)cc2)c2ccccc2)cc1 | 25% (active) |
| O=[N+]([O-])/C=C/c1ccc2c(ccn2Cc2ccccc2)c1 | 104% (active) |
| CNc1nc(Nc2ccc(C)c(Cl)c2)nc(N)c1[N+](=O)[O-] | inactive |
| Cc1ccsc1/C=N/n1c(=S)[nH]nc(C)c1=O | inactive |
| CC(C)c1nc(SCC(=O)Nc2cccc(C(=O)O)c2)c2c3c(sc2n1)CCCC3 | inactive |
| O=C(Nc1ccc(Cl)cc1)OCc1cc(-c2ccccc2)on1 | inactive |
| Oc1ccc(/C=N/Nc2ccc(C(F)(F)F)cn2)cc1O | inactive |
| CCOC(=O)[C@@H]1[C@H]2COc3ccc(Br)cc3[C@H]2N2C(=O)N(c3ccc(Cl)cc3)C(=O)[C@@]12C | inactive |
| Cn1c(-c2ccco2)nc2cc3ccccc3cc21 | inactive |
| C[C@H](NC(=O)c1nc[nH]c1C(=O)NCC(=O)OC(C)(C)C)c1ccccc1 | inactive |
| Cc1ccc(NC(=O)c2c(NC(=O)CCC(=O)O)sc3c2CCCCC3)cc1 | inactive |
| CNCC(O)c1ccc(O)c(O)c1 (configuration not stated) | inactive |
| C1=C(N2CCOCC2)/C(=C/c2nc3ccccc3[nH]2)CC1 | 185% (active) |
| COc1ccc(/C=C/C(=O)c2ccc(OC)cc2O)cc1 | 11.5% (active) |
| O=S(=O)(Nc1nccs1)c1ccc2c(c1)OCCO2 | inactive |
| CCCCOC(=O)CNc1nnc(SCC(=O)OCC)[nH]c1=O | inactive |

| Compound | calcium response (agonist-mode artifact) |
| --- | --- |
| Cc1nn2c(=O)cc(COC(=O)c3ccc(NC(=O)C(C)(C)C)cc3)nc2s1 | inactive |
| O=C(COC(=O)c1cccc(Br)c1)Nc1cccc2c1C(=O)c1ccccc1C2=O | inactive |
| COc1ccc(NCc2nnc(SCc3ccccc3)n2-c2ccc(OC)cc2)cc1 | inactive |
| O=C(CCN1CCc2ccccc2C(O)(c2ccccc2)C1)c1ccc2c(c1)OCCO2 (configuration not stated) | 11.5% (active) |
| Cc1ccc(Nc2nc(N)nc(CSc3nnc(C)s3)n2)cc1 | inactive |
| COc1cc2c(cc1O)C(SC)=NC(C)(C)C2 | inactive |
| COc1cc(Br)cc(/C=N/c2ncn[nH]2)c1O | inactive |
| COc1ccc(S(=O)(=O)Nc2ccc(O)c(Sc3nc4ccccc4s3)c2)cc1 | inactive |
| O=C(O)c1ccc2c(c1)C(=O)N(c1ccc(/C=C/C(=O)c3ccccc3)cc1)C2=O | inactive |
| CS(=O)(=O)N(CC(O)Cn1c2ccccc2c2ccccc21)c1cccc2ccccc12 (configuration not stated) | inactive |
| CCC(c1nnnn1Cc1ccco1)N(Cc1cc2cc(OC)ccc2[nH]c1=O)C1CCCCC1 (configuration not stated) | inactive |
| O=C(/C=C/c1ccc(Cl)c([N+](=O)[O-])c1)c1cccnc1 | inactive |
| Cc1ccc(-c2c3c(=O)n(C)c(=O)n(C)c3cn2-n2cnnc2)cc1 | inactive |
| O=C(/C=C/c1ccc(Cl)c([N+](=O)[O-])c1)c1ccc(O)cc1 | inactive |
| Cc1c(NC(=O)c2coc(=O)c(Br)c2)c(=O)n(-c2ccccc2)n1C | inactive |
| O=C1c2ccccc2NC(c2ccc(-c3cccc(Cl)c3)o2)N1O (configuration not stated) | inactive |
| Brc1ccc(-c2csc(N/N=C/c3cccnc3)n2)cc1 | inactive |
| C#CCOc1ccc(/C=C2/C(=O)NN(c3ccccc3)C2=O)cc1OC | inactive |
| Cc1ccc(/C=C2\CCn3c2nc2cc(C(=O)O)ccc2c3=O)c(C)c1 | inactive |
| C#CCOc1ccc(/C=C2/C(=O)ON=C2C)cc1OCC | inactive |
| CCc1nnc(NS(=O)(=O)c2ccc(N=Cc3c(C)[nH]n(-c4ccc(C)cc4)c3=O)cc2)s1 | inactive |
| c1ccc(C[C@H]2CNCCN2CCC23CC4CC(CC(C4)C2)C3)cc1 | inactive |

| Compound | calcium response (agonist-mode artifact) |
| --- | --- |
| Cc1nc(Nc2ccc(S(=O)(=O)N3CCCC3)cc2)c2nnn(Cc3ccccc3)c2n1 | inactive |
| O=C(NCc1ccccc1)c1ccc(S(=O)(=O)Nc2cccc(C(F)(F)F)c2)cc1 | 13% (active) |
| CCOc1ccc(/C=N/NC(=O)CSc2ccccn2)cc1O | inactive |
| COc1ccccc1C1C(C#N)=C(N)Oc2c1c(-c1ccccc1)nn2-c1ccccc1 (configuration not stated) | 8% (active) |
| COCCCNC(=S)N(CCN(C)C)Cc1cc2cc3c(cc2[nH]c1=O)OCCO3 | inactive |
| S=c1[nH]nc(-c2cccnc2)n1/N=C/C(Cl)=C\c1ccccc1 | inactive |
| CCOC(=O)C1=NN(c2ccc(Cl)cc2)/C(=C/C2=NCCc3cc(OC)c(OC)cc32)S1 | 7% (active) |
| Cc1ccc(Sc2cc(N3CCOCC3)nc(-c3ccccc3)n2)cc1 | 17% (active) |
| COc1cc(/C=C2/C(=O)NN(c3cccc(Cl)c3)C2=O)cc(Br)c1O | 43.5% (active) |
| CCOc1ccc(NC(=O)C/C(C)=N/NC(=O)Cc2cccs2)cc1 | inactive |
| Cc1noc(NS(=O)(=O)c2ccc(N/C=C/C(=O)c3ccccc3)cc2)c1C | inactive |
| Oc1ccc(-c2[nH]ncc2-c2nc3ccccc3s2)c(O)c1 | inactive |
| COc1ccc(/C(O)=C2/C(=O)C(=O)N(c3nc(C)c(C)s3)C2c2ccco2)cc1 (configuration not stated) | inactive |
| CCCCC1S/C(=N/N=C/c2cccs2)NC1=O (configuration not stated) | inactive |
| O=[N+]([O-])c1c(NCCO)cc(Sc2nc3ccccc3s2)c2nonc12 | 114% (active) |
| COc1ccc2c(c1OC)C(=O)OC2Nc1nc(-c2ccccc2)cs1 (configuration not stated) | inactive |
| O=C(/C=C/Sc1ncn[nH]1)c1ccc(Cl)cc1 | 9% (active) |
| C=C(C)C(=O)O[C@H]1C/C(C)=C\C(=O)/C=C(\C)[C@H](O)[C@@H]2OC(=O)C(=C)[C@@H]21 | inactive |
| CCc1ccc2oc(-c3ccc(N)cc3)nc2c1 | inactive |
| COc1cc(/C=C2/SC(=S)N(Cc3ccccc3)C2=O)cc(OC)c1O | 37.5% (active) |
| O=C1NC(c2ccc(-c3ccccc3[N+](=O)[O-])o2)C(C(=O)c2ccc(Cl)cc2)C(O)(C(F)(F)F)N1 (configuration not stated) | 7% (active) |
| C=CCSc1nc2c(c(=O)[nH]1)C(C(C)C)C(C#N)=C(N)O2 (configuration not stated) | inactive |

| Compound | calcium response (agonist-mode artifact) |
| --- | --- |
| C=CCOc1ccc(/C=C2/C(=O)ON=C2C)cc1OCC | 10% (active) |
| COc1ccc(OC)c(S(=O)(=O)N2CCCC(C(=O)N3CCC(C(N)=O)CC3)C2)c1 (configuration not stated) | inactive |
| O=C(N/N=C/c1ccccc1O)/C(=C/c1ccccc1)CCO | inactive |
| CCOC(=O)C1CCN(C(c2cc3cc(C)cc(C)c3[nH]c2=O)c2nnnn2C2CCCCC2)CC1 (configuration not stated) | inactive |
| COc1cc(/C=C2/C(=O)ON=C2C)ccc1OCc1ccccc1F | 222% (active) |
| Cc1cc(-c2n[nH]c(=S)n2/N=C/C(Br)=C/c2ccccc2)n[nH]1 | inactive |
| Cc1nn(C(C)C(=O)N2CCOCC2)c(=O)c2nn(-c3ccccc3)c(C)c12 (configuration not stated) | inactive |
| CCn1c(O)c(N=NC2=NC(=O)CS2)c2cc(C)ccc21 | inactive |
| CCc1ccc(C2C(C#N)=C(N)N(N3CCOCC3)C3=C2C(=O)CC(C)(C)C3)s1 (configuration not stated) | inactive |
| Nc1cccc(-c2cc(-c3ccccc3)nc(-c3cccc(N)c3)n2)c1 | inactive |
| Cc1ccc(SC(CC(=O)c2ccc(C(C)(C)C)cc2)C(=O)O)cc1 (configuration not stated) | inactive |
| O=C1Nc2ccc(Br)cc2/C1=N/N=C/C1=C(N2CCOCC2)C(=C\c2ccccc2)/CC1 | inactive |
| Nc1ccccc1SC(C[N+](=O)[O-])c1ccccc1 (configuration not stated) | 26% (active) |
| Cc1ccc(C)c(Cn2nnc3c(=O)[nH]c(C(=O)Nc4ccc(F)cc4)nc32)c1 | inactive |
| COC(=O)C1CCN(C(=O)c2cc(=O)[nH]c3ccccc23)CC1 | inactive |
| Cc1cc(C)nc(S/C=C/C(=O)c2ccccc2)n1 | inactive |
| COC(=O)Cn1cc(/C=C/[N+](=O)[O-])c2ccccc21 | 11.5% (active) |
| O=C(Nc1ccccc1)OCc1cc(-c2ccc(Cl)cc2)on1 | inactive |
| O=C(O)C(c1ccccc1)N1C(=O)/C(=C\c2ccc(-c3cccc(Cl)c3)o2)SC1=S (configuration not stated) | 599% (active) |
| Cc1nc(-c2ccccc2)sc1C(=O)/C=C/c1ccccc1 | 22.5% (active) |
| COc1ccc(-c2csc(Nc3ccc(O)cc3)n2)cc1 | inactive |
